Measurements as given in PubChem BioAssay (EPA / NIEHS).
“And” between values parts separate entries of the source, which are not always exact repeats. Identical values can stand only once. A structure can be active in one record and inactive in another. The source made the active and inactive calls. How the source made its calls: active means hit-call score of the fitted dose curve at least 0.9, where 1 is the maximum; inactive means score below 0.9.

Experiment: ATG_PXRE_CIS: Attagene CIS-FACTORIAL HepG2 Assay for human Pregnane X Receptor Element (PXRE) (AID 2282957)
Settings: HepG2 Attagene CIS-FACTORIAL PXRE reporter, mRNA; actives raise or lower the signal
Description: ATG_CIS is a cell-based, multiplexed-readout assay that uses HepG2, a human liver cell line, with measurements taken at 24 hours after chemical dosing in a 24-well plate.ATG_PXRE_CIS is one of 52 assay component(s) measured or calculated from the ATG_CIS assay. It is designed to make measurements of mRNA induction, a form of inducible reporter, as detected with fluorescence intensity signals by Reverse transcription polymerase chain reaction (RT-PCR) and Capillary electrophoresis technology.Data from the assay component ATG_PXRE_CIS was analyzed into 1 assay endpoint. This assay endpoint, ATG_PXRE_CIS, was analyzed with bidirectional fitting relative to DMSO as the negative control and baseline of activity. Using a type of inducible reporter, measures of mRNA for gain or loss-of-signal activity can be used to understand the reporter gene at the transcription factor-level as they relate to the gene NR1I2. Furthermore, this assay endpoint can be referred to as a primary readout, because this assay has produced multiple assay endpoints where this one serves a reporter gene function. To generalize the intended target to other relatable targets, this assay endpoint is annotated to the nuclear receptor intended target family, where the subfamily is non-steroidal.
Human liver HepG2 cells are transiently transfected with multiple reporter transcription units (MRTUs) in 6-well plates using FuGene 6 reagent (Roche; 3 ml FuGene/1 mg DNA). The MRTU constructs are regulated by a cis-regulating element (promoter). […] A major difference between the CIS and TRANS system is that in CIS activities of endogenous TFs are measured, whereas the TRANS assay evaluates changes in activities of exogenous, chimeric NR-Gal4 proteins. […] At the end of 24 hour incubation, total RNA was isolated using TriZol reagent (Invitrogen). The isolated RNA is then reverse-transcribed using oligo(dT) primer and Mo-MLV reverse transcriptase (Invitrogen) with DNAse I (Ambion) treatment for 30 min. The one-tenth of the produced cDNA was amplified by PCR using Taq DNA polymerase (Invitrogen) and two reporter sequence-specific primers. The PCR products were fluorescently labeled by primer extension with 6-arboxyfluorescein (6-FAM) 5'-labeled reporter sequence-specific primer (2 min at 95 C, 20 s at 68 C and 10 min at 72 C) and these products were digested with 5U of HpaI (New England Biolabs) for 2h at 37 C. The fragments were purified using Qiaquick PCR columns (Qiagen), analyzed on an ABI 3130xL genetic analyzer (Applied Biosystems) with peak positions identified by using a set of X-rhodamine (ROX)-labeled MapMarker1000 molecular weight standards (BioVentures). The raw capillary electrophoresis data was processed using Attagraph software (Attagene).

SMILES | outcome | AC50
C[C@]12CC[C@@H]3c4ccc(O)cc4CC[C@H]3[C@@H]1C[C@@H](O)[C@@H]2O | inactive | 
CC(C)(O)C(=O)c1ccccc1 |  | 36.2 µM (active)
CC(C)(C)c1ccc(O)c(O)c1 |  | 2.45 µM (active) [middle of 5 runs]
NCc1cccc(CN)c1 | inactive | 
Oc1c(Cl)cc(Cl)cc1Sc1cc(Cl)cc(Cl)c1O |  | 3.03 µM (active)
Cc1ccc(C)c(S(=O)(=O)O)c1 | inactive | 
CCCCCCCC(OC)OC | inactive | 
O=P(O)(O)CCC(F)(F)C(F)(F)C(F)(F)C(F)(F)C(F)(F)C(F)(F)C(F)(F)C(F)(F)F | inactive | 
O=C(O)CN(CCCN(CC(=O)O)CC(=O)O)CC(=O)O | inactive | 
O=C(O)CCC(F)(F)C(F)(F)C(F)(F)C(F)(F)C(F)(F)C(F)(F)F | inactive | 
COC1=CC(=O)C[C@@H](C)[C@]12Oc1c(Cl)c(OC)cc(OC)c1C2=O | inactive | 
CCOC(=O)CN[C@@H](C(=O)N1CC[C@H]1C(=O)NCc1ccc(/C(N)=N/O)cc1)C1CCCCC1 | inactive | 
O=C(NO)c1ccccc1 | inactive | 
O=S(=O)(O)c1ccccc1 | inactive | 55.5 µM (active)
CCCCCCCCCCCC(=O)O | inactive | 
O=S(=O)(O)C(F)(F)C(F)(F)C(F)(F)C(F)(F)C(F)(F)C(F)(F)C(F)(F)C(F)(F)C(F)(F)C(F)(F)F |  | 83.7 µM (active) and 40.3 µM (active)
OCC1CCC(CO)CC1 (stereo not given) | inactive | 
Nc1ccn([C@@H]2O[C@H](CO)[C@@H](O)C2O)c(=O)n1 (stereo not given in full) | inactive | 
NNc1nc(-c2ccc([N+](=O)[O-])cc2)cs1 | inactive | 

SMILES | outcome | AC50
O=C(Nc1cccc([N+](=O)[O-])c1)c1cc2ccccc2cc1O |  | 6.79 µM (active)
CCCCc1ccc2ccccc2c1S(=O)(=O)O |  | 2.52 µM (active)
CCC(C)c1ccccc1O (stereo not given) |  | 27.4 µM (active) and 30.9 µM (active)
CC(O)COc1ccccc1 (stereo not given) | inactive | 59.5 µM (active)
CCCCCc1ccc(O)cc1 |  | 33.4 µM (active)
COc1cc(OC)nc(NC(=O)NS(=O)(=O)Nc2ccccc2C(=O)N(C)C)n1 | inactive | 
CCCCCCCCCCCCCCCCCC[N+](C)(C)Cc1ccccc1 | inactive | 
CC(C)CCOCCC(C)C | inactive | 
Cc1[nH]nc2c1N=C(c1ccccc1Cl)c1cc([N+](=O)[O-])ccc1N2 |  | 3.76 µM (active)
CN(CCO)S(=O)(=O)C(F)(F)C(F)(F)C(F)(F)C(F)(F)C(F)(F)C(F)(F)C(F)(F)C(F)(F)F | inactive | 
C=C(c1ccc(C(=O)O)cc1)c1cc2c(cc1C)C(C)(C)CCC2(C)C | inactive | 0.154 µM (active)
CN(C)c1ccc(C(=C2C=CC(=[N+](C)C)C=C2)c2ccccc2)cc1 | inactive | 
FC(F)(F)C(F)(F)C(F)(F)C(F)(F)I | inactive | 
CC(C)C=O |  | 61.9 µM (active) and 34.9 µM (active)
CCCCC=O |  | 27.2 µM (active)
CC1CCC(CO)CC1 (stereo not given) | inactive | 
c1cc[nH]c1 | inactive | 
CCC(=O)C=Cc1ccc(OC)cc1 |  | 26.9 µM (active)
